In PubChem BioAssay (EPA / NIEHS):
Several values for one entry are separate records, joined by “and”; a condition that tells them apart may be missing. Identical values can stand only once. Some structures have more than one record in an assay (separate samples or runs), and their calls can disagree. Activity calls are given as the source filed them. Rule for the calls: active = hit-call score of the fitted dose curve at least 0.9, where 1 is the maximum; inactive = score below 0.9.

read-out: urokinase plasminogen activator (uPA), PLAU (gene 5328); test: BSK_KF3CT_uPA: BioMAP Diversity Plus: KF3CT Assay for urokinase plasminogen activator (uPA) Biomarker Activity (AID 2283075); details: primary human keratinocytes with fibroblasts; actives raise or lower the signal
Procedure: BSK_KF3CT is a cell-based, multiplexed-readout assay that uses keratinocytes and foreskin fibroblasts, a human skin primary cell co-culture, with measurements taken at 24 hours after chemical dosing in a 96-well plate.BSK_KF3CTA is an assay component measured in the BSK_KF3CT assay. It measures uPA antibody related to regulation of gene expression using ELISA technology.Data from the assay component BSK_KF3CTA was analyzed into 1 assay endpoint. This assay endpoint, BSK_KF3CTA, was analyzed with bidirectional fitting relative to DMSO as the negative control and baseline of activity. Using a type of binding reporter, gain or loss-of-signal activity can be used to understand changes in the signaling as they relate to the gene PLAU. Furthermore, this assay endpoint can be referred to as a primary readout, because this assay has produced multiple assay endpoints where this one serves a signaling function. To generalize the intended target to other relatable targets, this assay endpoint is annotated to the protease intended target family, where the subfamily is serine protease.
The levels of cell surface (or secreted, indicated by the prefix "s") biomarker endpoints were measured by ELISA. Overt cytotoxicity to cells in confluent adherent cultures (all systems other than the BT system) was assessed by measuring total protein levels using sulforhodamine B (SRB) staining in parallel cultures at the time of biomarker measurements, indicated as SRB endpoints. For proliferation assays for adherent cell types, individual cell types are cultured at sub-confluence and relative cell numbers quantified by SRB staining at time points optimized for each system (48 h: 3C and CASM3C systems; 72 h: BT and HDF3CGF systems; 96 h: SAg system). SRB was performed by staining cells with 0.1% SRB after fixation with 10% TCA and reading wells at 560 nm.Viability and proliferation of PBMC (T cells) was quantified by Alamar Blue reduction for the SAg and BT systems. For PBMC viability (referred to as PBMC Cytotoxicity within the assay endpoint names), cells were plated (75,000/well in a 96-well plate) and then chemical samples added for 1 h before addition of activators, SEB and TSST-1 (20 ng/mL final concentration each). Cells were incubated for 90 h. Then, Alamar Blue (20 uL/well) (Invitrogen, Cat DAL1100) was added for 6 h, and the plates were read with a fluorescence microplate reader at 546/580 nm (excitation/emission). For PBMC proliferation, cells were plated and activated as above but incubated for only 16 h prior to addition of Alamar Blue. Plates were read after 6 h.

Compound	outcome	AC50
O=NN(c1ccccc1)c1ccccc1	inactive	
Clc1ccc(C(Cl)(Cl)Cl)cc1	inactive	
Clc1ccc(C(c2ccccc2Cl)C(Cl)(Cl)Cl)cc1 (stereo not given)		21.6 µM (active)
O=S(=O)(O)C(F)(F)C(F)(F)C(F)(F)C(F)(F)C(F)(F)C(F)(F)F	inactive	
CCC(C)(CC)c1cc(NC(=O)c2c(OC)cccc2OC)on1	inactive	
O=C(N[C@H]1CN2CCC1CC2)c1cc2ccoc2cn1	inactive	
Oc1c(Cl)c(Cl)c(Cl)c(Cl)c1Cl	inactive	27.4 µM (active)
CCCCCCCCOC(=O)c1ccccc1C(=O)OCCCCCCCC	inactive	
ClC1=C(Cl)[C@]2(Cl)[C@@H]3[C@@H](Cl)[C@H]4O[C@H]4[C@@H]3C1(Cl)C2(Cl)Cl	inactive	
NS(=O)(=O)C(F)(F)C(F)(F)C(F)(F)C(F)(F)C(F)(F)C(F)(F)C(F)(F)C(F)(F)F		13.5 µM (active) and 20.9 µM (active) and 21.5 µM (active)
O=C(NC(=O)c1c(F)cccc1F)Nc1cc(Cl)c(OC(F)(F)C(F)F)c(Cl)c1	inactive	
CCC(C)(c1ccc(O)cc1)c1ccc(O)cc1	inactive	
COc1ccc(O)c(C(C)(C)C)c1	inactive	
O=C(O)C(F)(F)C(F)(F)C(F)(F)C(F)(F)C(F)(F)C(F)(F)C(F)(F)C(F)(F)F	inactive	
CC(C)C(=O)OCC(C)(C)C(OC(=O)C(C)C)C(C)C (stereo not given)	inactive	
Cc1cccc([N+](=O)[O-])c1	inactive	
C[C@]12CCC(=O)C=C1CC[C@@H]1[C@@H]2CC[C@@]2(C)[C@H]1CC[C@]2(C)O	inactive	
ClC1=C(Cl)[C@]2(Cl)[C@@H]3[C@@H]4C[C@@H]([C@H]5O[C@@H]45)[C@@H]3[C@@]1(Cl)C2(Cl)Cl	inactive	
ClC(Cl)=C(c1ccc(Cl)cc1)c1ccc(Cl)cc1		38.7 µM (active)
O=C(NC(=O)c1cc(F)c(F)cc1Cl)Nc1cc(F)ccc1N1CCC(C(=O)O)CC1	inactive	

Compound	outcome	AC50
Cc1cc2c3c(c1)C(c1ccccc1)=N[C@@H](NC(=O)c1ccncc1)C(=O)N3CC2	inactive	
CCCCCCCCCc1ccc(O)cc1		17.2 µM (active)
O=C(O)C(F)(F)C(F)(F)C(F)(F)C(F)(F)C(F)(F)C(F)(F)C(F)(F)C(F)(F)C(F)(F)F		31.4 µM (active) and 55 µM (active) and 50.7 µM (active)
CN(C)c1nc(=O)n(C2CCCCC2)c(=O)n1C	inactive	
CCSC(=O)N(CC)C1CCCCC1	inactive	
CCC(C)c1cc([N+](=O)[O-])cc([N+](=O)[O-])c1O (stereo not given)	inactive	
CCOC(=O)C(O)(c1ccc(Cl)cc1)c1ccc(Cl)cc1	inactive	
ClC1=C(Cl)[C@]2(Cl)[C@@H]3[C@H]4C[C@H]([C@@H]5O[C@H]45)[C@@H]3[C@@]1(Cl)C2(Cl)Cl	inactive	
C=CC(=O)NCNC(=O)C=C	inactive	
Cc1cc(O)ccc1Cl	inactive	
C1CC2OC2CC1C1CO1 (stereo not given)	inactive	
Cc1ccccc1CO[C@@H]1C[C@@]2(C(C)C)CC[C@]1(C)O2	inactive	
Oc1ccc(C(c2ccc(O)cc2)(C(F)(F)F)C(F)(F)F)cc1		34.2 µM (active)
CCOCCOC(C)=O	inactive	
Nc1ccc(-c2ccc(N)cc2)cc1	inactive	
c1cc2ccc3cccc4ccc(c1)c2c34	inactive	
Oc1ccc(Cl)cc1Cl	inactive	
CC(C)(O)C(=O)Nc1ccc([N+](=O)[O-])c(C(F)(F)F)c1	inactive	
Nn1cnnc1	inactive	
